S1P2 ag = activates the human S1P2 receptor; O95136; S1P2-expressing cell line, agonist reporter read-out; activation, % at 4.5 µM; 97,000 compounds, 0.46% hits; AID 729; in the data active = activation above about 16%;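 also: 0% = vehicle low control and 100% = maximal reference agonist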
MRP reversal = reverses drug resistance mediated by MRP; AID 602; H69AR cells + 2 uM doxorubicin, CellTiter-Glo, 72 h; 85,000 compounds, 0.04% hits; differential viability (reversal), % at 10 µM;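 active = viability drop by adding the cancer drug above about 55%, with treated viability meeting a 40% cutoff, limit read from the data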;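 also: viability without doxorubicin minus viability with 2 µM doxorubicin for each compound; larger differential means the compound sensitizes cells more to doxorubicin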
MRP-1 activ = MRP-1 activation; viability increase, % at 10 µM; H69AR cells + doxorubicin, viability rescue, CellTiter-Glo; AID 799; 140,000 compounds, 0.61% hits;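 active = viability gain under doxorubicin at or above a set limit, the compound median plus 3 SD, cut at about 4.7% in these data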;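 also: MRP-1 overexpressing cells given doxorubicin 25 µM after compound pretreatment; 18-22 h compound pretreatment then 72 h with doxorubicin before readout; 0% = doxorubicin-only wells and 100% = vehicle-treated cells without doxorubicin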
S1P2 blocker = blocks the human S1P2 receptor | O95136 | cell-based S1P2 antagonist assay, inhibition at 5 uM | inhibition, % at 5 µM | 97,000 compounds, 0.21% hits | AID 736; in the data active = inhibition above about 45%;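 also: CRE beta-lactamase reporter cells expressing human S1P2 stimulated with S1P; 0% = agonist at EC80 alone and 100% = agonist plus reference antagonist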
GALR2 blocker = antagonists of human galanin receptor 2 (GALR2); O43603; GALR2-expressing cells, antagonist mode; inhibition, % at 4 µM; 140,000 compounds, 0.39% hits; AID 828; in the data active = inhibition above about 27%;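 also: cells stimulated with galanin 1-16 at roughly its EC80; 0% = agonist challenge control and 100% = basal control without agonist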
Target sequence (O43603 whole entry, looked up): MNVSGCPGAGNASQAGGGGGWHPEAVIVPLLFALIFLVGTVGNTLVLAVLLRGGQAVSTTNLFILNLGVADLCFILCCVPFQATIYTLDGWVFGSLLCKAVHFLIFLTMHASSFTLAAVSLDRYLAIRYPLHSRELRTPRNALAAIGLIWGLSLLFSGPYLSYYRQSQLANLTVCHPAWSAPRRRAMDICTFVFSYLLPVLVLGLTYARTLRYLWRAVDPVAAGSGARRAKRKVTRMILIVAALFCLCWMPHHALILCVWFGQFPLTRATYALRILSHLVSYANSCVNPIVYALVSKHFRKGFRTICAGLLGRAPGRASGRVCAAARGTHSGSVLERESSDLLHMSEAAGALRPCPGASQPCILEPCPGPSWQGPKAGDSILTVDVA
GALR2 agonist = GALR2 (human) receptor agonism. O43603. GALR2-expressing cells, agonist activation read-out. activation, % (test concentration not listed). 140,000 compounds, 0.48% hits; in the data active = activation above about 5%, passing the limit was not always enough;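 also: 0% = vehicle buffer wells and 100% = reference agonist at full effect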
GALR2 ag confirm = confirmation of human galanin receptor 2 (GALR2) agonists; shares compounds with GALR2 agonist; GALR2-expressing cells, agonist activation; activation, % at 5.6 µM; 460 compounds, 10% hits; AID 864; in the data active = activation above about 8.4%;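 also: 0% = buffer-only vehicle wells and 100% = full reference agonist response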
BLA act counter = counter-screen for GALR2 agonists: beta-lactamase reporter activators; shares compounds with GALR2 agonist; CHO NFAT-bla reporter, beta-lactamase FRET activation; activation, % at 5.6 µM; 460 compounds, 10% hits; AID 865;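 active = activation above the screen-wide mean activation plus 3 SD, cut at about 8% in these data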;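 also: 0% = DMSO with PBS wells and 100% = thapsigargin positive control wells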
* hit, by the source's call; nt = no result shown. Hits are enriched below; roughly 1.8% of the tested compounds scored in any of these assays.

SMILES | S1P2 ag | MRP reversal | MRP-1 activ | S1P2 blocker | GALR2 blocker | GALR2 agonist | others
CCCCCCC1CC(CCc2nc(=S)[nH][nH]2)C(=O)O1 (stereo not given) | nt | nt | -3 | nt | 1 | -1
CCOc1ccc(-c2nnc(NC3=NCCCCC3)o2)cc1 | -5 | -8 | 3 | -6 | 0 | 17* | GALR2 ag confirm=-1;BLA act counter=-2
Cc1ccc(-c2ccc(/C=N/NC(=O)CN3CCCC3)o2)cc1Cl | -3 | nt | -2 | 17 | -14 | -3
COCCCNC(=O)c1c(N)n(/N=C/c2cccnc2)c2nc3ccccc3nc12 | nt | nt | 2 | nt | 6 | 2
COc1ccc(OC)c2sc(NC(=O)c3ccc(Cl)s3)nc12 | -11 | nt | 1 | 5 | -16 | -1
CCCc1cc(=O)[nH]c(SCC(=O)Nc2ccccc2C#N)n1 | -6 | -11 | -3 | 0 | 1 | -2
COc1ccc(C(=O)Oc2ccc3oc(=O)sc3c2)cc1 | -2 | 3 | -5 | -11 | -7 | -3
COc1ccc(/C(C)=N/NC(=O)c2ccc(N(C)C)cc2)cc1 | -6 | nt | 0 | 2 | -3 | -3
Cc1nc(SCc2cccc(F)c2)[nH]c(=O)c1C#N | -8 | -1 | -2 | -12 | 1 | 154* | GALR2 ag confirm=-1;BLA act counter=-2
CCOc1ccc(OCCSc2nnnn2-c2ccccc2)cc1 | -7 | 11 | 2 | -7 | 9 | -1
O=S(=O)(Nc1ccc2c(c1)OCO2)c1ccccc1 | -5 | -1 | -4 | 7 | 1 | 34* | GALR2 ag confirm=0;BLA act counter=-1
Cc1c(OCc2ccc(C(=O)O)o2)ccc2c3c(c(=O)oc12)CCC3 | 0 | -11 | -2 | 14 | -31 | 0
COc1ccc(C(=O)CSc2nnc(C3CC3)n2N)cc1 | -3 | -11 | 0 | -6 | -3 | 21* | GALR2 ag confirm=-1;BLA act counter=-2
CC(=O)Nc1nc(-c2ccc(Cl)cc2)ns1 | nt | nt | -2 | nt | 4 | 0
O=C(Oc1ccc(F)cc1C(=O)/C=C/c1cccs1)c1cccc([N+](=O)[O-])c1 | -4 | 1 | -2 | 10 | 11 | 39* | GALR2 ag confirm=2;BLA act counter=3
CCOC(=O)C(=CNc1cccc(N)n1)C(=O)OCC | -4 | nt | -1 | -10 | -22 | 0
Cc1ccc(S(=O)(=O)NC(=O)NCc2ccc3c(c2)OCO3)cc1 | -5 | nt | -1 | 16 | -2 | 152* | GALR2 ag confirm=0;BLA act counter=-2
CCOC(=O)c1ccc(NC(=O)CN2C(=O)CCC2=O)cc1 | 1 | 14 | -2 | -14 | -1 | -3
N#Cc1ccc(NC(=O)COC(=O)CSc2nnc(-c3ccc(Cl)cc3)o2)cc1 | nt | nt | 4 | nt | -2 | -2
O=C1CSC(=Nc2cc(Cl)ccc2Cl)N1 | -7 | 13 | -1 | -1 | 15 | 27* | GALR2 ag confirm=0;BLA act counter=-1
CCc1nccn1S(=O)(=O)c1ccc(Br)cc1Br | nt | 10 | -2 | nt | 8 | -1
C1=C(c2ccccc2)Nc2ccccc2N=C1c1ccccc1 | nt | nt | -2 | nt | 0 | -1
COc1cc(C2=NOC(C(=O)NCc3cccs3)C2)cc(OC)c1OC (stereo not given) | -1 | -41 | -4 | -9 | 7 | 88* | GALR2 ag confirm=-1;BLA act counter=-2
CCOC(=O)CC(=O)CSc1nc2c(c(-c3cccs3)c1C#N)CCC2 | nt | nt | 0 | nt | -9 | 0
CC1(C)CC(=O)C2=C(C1)Nc1ncnn1C2c1ccccn1 (stereo not given) | -7 | 9 | 0 | -1 | 11 | 23* | GALR2 ag confirm=-1;BLA act counter=-2
SMILES | S1P2 ag | MRP reversal | MRP-1 activ | S1P2 blocker | GALR2 blocker | GALR2 agonist | others
Cc1cc(Br)c2c(c1)C(O)(N1CCCCC1C)C(=O)N2 (stereo not given) | nt | nt | -2 | nt | 2 | -1
CCCCC(CC)C(=O)NCCc1ccc(S(N)(=O)=O)cc1 (stereo not given) | -1 | 0 | 0 | -10 | 10 | -1
C=C(C)C(=O)NC1=NN(c2ccccc2)C(=O)C1 | nt | nt | 6.0* | nt | -3 | 0
CN1CCN(CCCc2c3c(cc4c2CCC4)CCC3)CC1 | nt | nt | -2 | nt | -6 | -1
CCN(CC)c1ccc(/C=C/c2nc3ccccc3s2)cc1 | 13 | nt | 0 | 66* | 26 | 17* | GALR2 ag confirm=5;BLA act counter=6
O=C(Nc1ccc(Cl)c(Cl)c1)Nc1cc(C(=O)NC2CC2)ccc1Cl | nt | nt | 2 | nt | 3 | 0
CCC(CC)C(=O)NCCc1ccc(S(N)(=O)=O)cc1 | -4 | 7 | -1 | 2 | 2 | 10 | GALR2 ag confirm=0;BLA act counter=-1
Cc1c(/C=N/n2cnnc2)c2ccccc2n1C | -3 | 7 | -3 | 13 | 2 | 12* | GALR2 ag confirm=-1;BLA act counter=-2
Cc1nnc(NC(=O)c2cccc(F)c2)s1 | -2 | nt | 0 | 15 | 2 | -2
CC(C)(Oc1ccc(Cl)cc1)C(=O)NC1=NN(c2ccccc2)C(=O)C1 | nt | nt | 1 | nt | 1 | 0
O=C(/C=C/c1ccccc1F)c1cccc([N+](=O)[O-])c1 | nt | nt | -5 | nt | -3 | -1
O=C(CSc1nc2c([nH]c3ccccc32)c(=O)n1-c1ccccc1)N1CCOCC1 | nt | -13 | -3 | nt | 2 | -2
COC(=O)c1cc(NC(=O)CSc2nncn2C)cc(C(=O)OC)c1 | -1 | 1 | -1 | 5 | -5 | 16* | GALR2 ag confirm=-1;BLA act counter=-1
CCCNC(=S)N1CCC(c2nc3cc(C)c(C)cc3[nH]2)CC1 | -6 | nt | -4 | 12 | -10 | 32* | GALR2 ag confirm=-1;BLA act counter=-2
CCOC(=O)c1[nH]c(C)c(C(=O)Nc2ccc(C)c(F)c2)c1C | nt | -22 | -4 | nt | 3 | 44* | GALR2 ag confirm=0;BLA act counter=-2
CCC1(C)OC(=O)NN(c2ccc(C)cc2)C1(C)O (stereo not given) | nt | nt | -1 | nt | -2 | -2
Cc1cc2c(c(=O)n1Cc1ccc3c(c1)OCO3)C(c1cccnc1)C(C#N)=C(N)O2 (stereo not given) | -11 | -12 | 0 | 9 | -3 | 23* | GALR2 ag confirm=-1;BLA act counter=-2
O=C(Cn1c2ccccc2c(=O)c2ccccc21)Nc1cccc(F)c1 | nt | nt | 0 | nt | 0 | 12* | GALR2 ag confirm=9.1*;BLA act counter=14*
CCOc1ccc(-c2nc(C#N)c(N3CCN(C)CC3)o2)cc1 | -1 | 12 | 1 | -10 | 8 | -1
CCOC(=O)COn1c(=O)c(C)[n+]([O-])c2ccccc21 | -4 | 8 | -2 | -12 | -3 | 31* | GALR2 ag confirm=0;BLA act counter=-3
Cc1occc1-c1nnc(SCC(=O)Nc2nc(-c3ccccc3)cs2)o1 | -8 | 6 | -1 | -13 | 4 | 19* | GALR2 ag confirm=0;BLA act counter=-1
COc1ccc(CCNC(=O)CSCc2ccc(Cl)cc2)cc1OC | nt | nt | 5.0* | nt | 7 | 0

Screens from PubChem.
